Screens: PubChem BioAssay, several laboratories
Compounds with a hit are over-represented: about 4.7% of the library has one in this group of screens.
TIM10 inh – TIM10 yeast growth inhibition; S. cerevisiae TIM10 strain growth, BacTiter-Glo luminescence, 24 h; inhibition, % at 10 µM; hit rate 1.4% among 330,000; AID 463195;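 active = inhibition of 40% or more at the single tested concentration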;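 note: wild-type TIM10 isogenic control strain grown at permissive 25 °C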
tim10-1 inh – growth inhibitors of tim10-1 mutant yeast. AID 463190. hit rate 2.2% among 330,000. S. cerevisiae tim10-1 ts strain growth, BacTiter-Glo, 24 h. inhibition, % at 20 µM;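 active = inhibition of at least 40%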;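 note: mutant grown at 25 °C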
tim23-1 inh – tim23-1 yeast growth inhibition; S. cerevisiae tim23-1 growth, BacTiter-Glo luminescence, 24 h; inhibition, % at 20 µM; hit rate 1.3% among 330,000; AID 463212;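 active = growth inhibition of the mutant yeast at or above 50%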;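 note: temperature-sensitive mutant grown at 25 °C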
EBI2 antag – blocks human EBI2 receptor beta-arrestin signaling; P32249; EBI2 beta-arrestin recruitment, luminescence, 7a,25-OHC stimulated; inhibition, % at 5 µM; hit rate 0.81% among 360,000; in the data active = inhibition above about 38%;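 note: enzyme fragment complementation signal reports receptor beta-arrestin coupling in cells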
Target sequence (P32249 whole entry, looked up, the tested form may be a part): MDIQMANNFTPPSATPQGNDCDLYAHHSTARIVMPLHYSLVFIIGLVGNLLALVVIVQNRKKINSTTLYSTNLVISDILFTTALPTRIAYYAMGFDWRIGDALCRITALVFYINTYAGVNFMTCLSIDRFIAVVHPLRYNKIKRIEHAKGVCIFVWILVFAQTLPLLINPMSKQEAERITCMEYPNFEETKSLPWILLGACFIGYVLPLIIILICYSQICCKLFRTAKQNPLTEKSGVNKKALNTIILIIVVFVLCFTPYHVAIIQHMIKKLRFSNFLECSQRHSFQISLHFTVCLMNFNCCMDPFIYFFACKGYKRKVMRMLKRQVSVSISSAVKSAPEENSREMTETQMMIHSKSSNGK
SKKanGAS inh – inhibitors of SKKanGAS S. pyogenes growth in kanamycin (SK-promoter or general growth effect) | BacTiter-Glo, 6 h | inhibition, % at 7.5 µM | hit rate 1.3% among 300,000 | AID 1662;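 active = mean replicate score, as percent of positive control median, at least 50; inconclusive = mean below 50 but one replicate at or above 50; inactive = mean and every replicate below 50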;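 note: strain carries kanamycin resistance gene driven by streptokinase promoter and grows in 40 µg/ml kanamycin; loss of luminescence reflects streptokinase promoter inhibition or plain growth inhibition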
PfHsp90 yeast 2 – inhibits growth of yeast expressing Plasmodium falciparum Hsp90; hit rate 0.32% among 310,000; inhibition, % at 9.4 µM; AID 504621; S. cerevisiae expressing PfHsp90, BacTiter-Glo ATP, 48 h; yeast lacking PDR1 and PDR3 efflux regulators;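 active = every replicate shows inhibition above about 80%, whatever the replicate mean, limit read from the data; inconclusive = mean inhibition reaches the set limit but some replicate falls short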
tim10-1 confirm – tim10-1 yeast growth inhibition, confirmed; shares compounds with tim10-1 inh; S. cerevisiae tim10-1 ts strain growth, BacTiter-Glo, 24 h; inhibition, % at 20 µM; hit rate 56% among 7,400;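 active = inhibition of yeast growth at or above a set limit in either of two repeat tests at 20 µM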;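 note: tim10-1 mutant grown at permissive 25 °C to find synthetic lethal compounds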
TIM10 conf – confirmation of TIM10 yeast growth inhibitors; hit rate 63% among 4,600; AID 463215; S. cerevisiae tim10 strain growth, BacTiter-Glo luminescence, 24 h; shares compounds with TIM10 inh; inhibition, % at 10 µM;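 active = inhibition of yeast growth at or above a set limit in either of two replicates at 10 µM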; note: this counterscreen used the strain with wild-type TIM10
tim23-1 confirm – tim23-1 yeast growth inhibition, confirmed; inhibition, % at 20 µM; shares compounds with tim23-1 inh; hit rate 83% among 4,400; S. cerevisiae tim23-1 growth, BacTiter-Glo luminescence, 24 h; AID 463218;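 active = inhibition above about 39% in either of two replicate wells at 20 µM, limit read from the data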;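 note: temperature-sensitive tim23-1 mutant grown at 25 °C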
Hits are given with their value; i = inactive; ? = inconclusive; nt = not tested or not shown.

SMILES | TIM10 inh | tim10-1 inh | tim23-1 inh | EBI2 antag | SKKanGAS inh | PfHsp90 yeast 2 | tim10-1 confirm | TIM10 conf | tim23-1 confirm
Cc1cc(N/N=C/c2ccc(Cl)cc2)nc(NCc2ccccc2)n1 | i | 47.7 | 74.5 | i | i | i | 41.1 | nt | i
Cc1cc(C)c(S(=O)(=O)c2ccccc2)c(OC(=O)c2cc(F)c(F)cc2Cl)n1 | 45 | 48 | 66 | i | i | i | 33 | i | 72
Cc1ccc(S(=O)(=O)Nc2cc(Cl)c(O)c3ncccc23)cc1 | 45 | 62 | 73 | i | 79 | 104 | i | 49 | 82
Cc1ccc(S(=O)(=O)c2ccc(C)cc2)cc1 | i | i | i | i | i | i | nt | nt | nt
Cn1c(=O)n(Cc2ccccc2)c(=O)c2c1nc1n2CCCN1Cc1ccccc1 | i | i | i | i | i | i | nt | nt | nt
CCC(C)(C)NC(=S)Nc1ccccc1C | i | i | i | i | i | i | nt | nt | nt
Cc1ccc(Nc2nc(-c3c(C)nc4ccccn34)cs2)cc1 | 58 | 51 | 54 | 65 | i | i | 32 | 58 | 43
O=[N+]([O-])/C=C/c1cn(Cc2ccc(Cl)cc2)c2ccccc12 | 64 | 65 | 73 | i | i | ? | 58 | 30 | 75
COc1ccc(C2=NN(C(N)=S)C(c3ccco3)C2)cc1 (configuration not stated) | i | i | i | i | i | i | nt | nt | nt
O=C(Nc1ccc(NC(=O)c2ccccc2)c2ccccc12)c1ccccc1 | nt | nt | nt | i | nt | nt | nt | nt | nt
NC1=NC(=O)/C(=C/c2cn(Cc3ccccc3)c3ccccc23)S1 | i | i | i | i | i | i | nt | nt | nt
Cc1ccc2cc(C=C(C#N)C#N)c(N3CCCCC3)nc2c1 | 45 | 55 | 75 | i | i | i | 45 | i | 73
C=CCNC(=O)/C(C#N)=C\c1cc(Cl)c(OCC)c(OC)c1 | 67 | 79 | 82 | i | i | i | 79 | 73 | 84
CC1=CC(C)(C)N(C(=O)CN2C(=O)c3ccccc3C2=O)c2ccccc21 | 40 | 43 | 60 | i | i | i | i | i | 51
O=C1ON=C(c2ccccc2)/C1=C\c1ccco1 | i | i | i | i | i | i | nt | nt | nt
O=[N+]([O-])c1ccc(COc2ccc(-c3[nH]ncc3-c3ccccc3)c(O)c2)cc1 | i | i | i | i | i | i | nt | nt | nt
Cc1cccc(C)c1NC(=O)Cn1nc(-c2ccc(Cl)s2)ccc1=O | i | i | i | i | i | i | nt | nt | nt
Cc1ccc(-c2nnc(C)c(N3CCCC3)n2)cc1 | i | 42.2 | 54.4 | i | i | i | i | nt | 68.7
O=C(OCc1ccccn1)C1CCN(C(=O)c2ccc(Cl)cc2)CC1 | i | i | i | i | i | i | nt | nt | nt
O=[N+]([O-])c1cc(-c2ncccn2)cs1 | i | i | i | i | i | i | nt | nt | nt
O=C1c2ccccc2C(=O)c2c(O)c(O)cc(O)c21 | i | 46.7 | 76.6 | i | nt | i | i | nt | 70.5
CCC(CC)CN1CCN=C1Nc1ccccc1 | i | i | i | i | nt | i | nt | nt | nt
Nc1cc(=O)[nH]c(SCCSc2ccccc2)n1 | i | i | i | i | i | i | nt | nt | nt
O=C(c1ccc(Cl)cc1[N+](=O)[O-])N(Cc1ccccc1)Cc1ccccc1 | i | i | i | nt | i | nt | nt | nt | nt
CN(C)c1ccc(/C=C/c2ccc3ccccc3[n+]2C)cc1 | 81 | 85 | 75 | i | ? | i | 81 | i | 76
SMILES | TIM10 inh | tim10-1 inh | tim23-1 inh | EBI2 antag | SKKanGAS inh | PfHsp90 yeast 2 | tim10-1 confirm | TIM10 conf | tim23-1 confirm
Cc1ccc(S(=O)(=O)c2ccc([N+](=O)[O-])cn2)cc1 | 73.3 | 73.0 | 74.7 | i | i | 95.2 | 67.8 | 70.0 | 74.8
O=C(Nc1ccc(Cl)cc1)C(Cl)C(=O)c1ccccc1 (configuration not stated) | 59 | 55 | 70 | i | i | i | 56 | 81 | 76
COc1ccc(C2C(C(=O)c3ccco3)=C(O)C(=O)N2CC2CCCO2)cc1OC (configuration not stated) | i | i | i | i | i | i | nt | nt | nt
COc1ccccc1-c1ccc2c(c1)C(C)(Cc1ccc(F)c(Cl)c1)C(=O)N2 (configuration not stated) | nt | nt | nt | i | nt | nt | nt | nt | nt
COC(=O)C1=CN(c2ccc(C(C)(C)C)cc2)C(N)=C(C#N)C1c1ccc(OC)cc1 (configuration not stated) | nt | nt | nt | i | nt | nt | nt | nt | nt
c1ccc(-c2cc(-c3ccccc3)n3ncnc3n2)cc1 | i | i | i | i | i | i | nt | nt | nt
N#C/C(=C\c1ccccc1[N+](=O)[O-])C(=O)NC1CCCCC1 | 72 | 75 | 76 | i | i | i | 84 | 83 | 73
Cc1cccc(-n2cc(-c3ccccc3)[nH]c2=S)c1 | i | 46.0 | 51.1 | i | i | i | i | nt | 49.2
Cc1ccccc1-n1ncc2c([N+](=O)[O-])cc([N+](=O)[O-])cc21 | 68.3 | 48.0 | 77.3 | i | i | i | 35.2 | 75.3 | i
O=C(N/N=C\c1ccc([N+](=O)[O-])s1)c1cncc(Br)c1 | 55 | 45 | 69 | i | i | i | 35 | 51 | 69
CCOc1ccc(/C=C/[N+](=O)[O-])c2ccccc12 | 64.9 | 50.7 | 73.1 | i | i | i | i | 55.1 | i
C=C(C(=O)c1ccccc1)C(CC(=O)c1ccccc1)c1ccccc1 (configuration not stated) | 58 | 59 | 56 | i | i | i | 51 | i | 56
Cc1ccc2[nH]cc(C(=O)CN3CCN(C)CC3)c2c1 | i | i | i | i | i | i | nt | nt | nt
Clc1cccc(/C(Cc2nc3ccccc3[nH]2)=N\Nc2ccccc2)c1 | 64.7 | 46.0 | 58.6 | i | 92.7 | i | i | i | i
O=c1c2c(-c3cccs3)csc2ncn1-c1ccc(Br)cc1 | i | 41.9 | 59.3 | i | i | nt | 35.4 | nt | 47.5
Cc1cccc(C)c1NS(=O)(=O)c1ccc(-c2cnc(C3CC3)o2)cc1 | i | 54 | 71 | i | i | i | 32 | nt | 63
CC(=O)Nc1nc2nc(-c3ccccc3)cc(-c3ccccc3)n2n1 | i | i | i | i | i | i | nt | nt | nt
CCc1nc2c(OCc3ccc(Cl)cc3)cccn2c1N(C)C(=O)c1ccco1 | nt | nt | nt | i | nt | nt | nt | nt | nt
CCC(C)n1c(/C=C/c2ccccc2)nc2ccccc21 (configuration not stated) | 43.7 | 45.4 | 53.1 | i | i | i | 35.4 | i | 50.2
CCN1CCN(Cc2c3ccccc3cc3ccccc23)CC1 | i | i | i | i | i | i | nt | nt | nt
CCc1ccc(NC(=O)COC(=O)/C(=C/c2ccccc2OC)c2ccccc2)cc1 | i | i | i | i | i | i | nt | nt | nt
CN(N)c1nc(-c2ccccc2)cc(-c2ccccc2)n1 | 50 | 44 | 56 | i | i | i | 39 | 43 | 54
